HSF1 activator: HSF-1 activators, primary screen, NIH3T3-HGL cells, MG132 stress, luminescence, single point. NIH3T3-HGL HSF-1 luciferase reporter, 8 h; 100% = twice DMSO control signal. activation, % at 9 µM. 1.7% of 300,000 active;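 active means mean replicate activation of at least 50% with a set share of replicates each reaching 50%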;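 further: 0% = median of the neutral control wells and 100% = twice that signal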
S1P4 antag: S1P4 receptor antagonists, primary screen, cell-based. Sphingosine 1-phosphate receptor 4 (Homo sapiens), O95977. S1P4-expressing cells, antagonist mode, reporter read-out. inhibition, % at 4.98 µM. 0.26% of 220,000 active. AID 1510, 2009; in the data active means inhibition above about 29%;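 further: 0% = wells stimulated with agonist and 100% = vehicle wells without agonist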
S1P3 antagonist: S1P3 receptor antagonists, primary screen, cell-based | CHO S1P3 NFAT-BLA reporter, FRET fluorescence, antagonist mode | inhibition, % at 4.98 µM | 0.27% of 170,000 active;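 active means inhibition above the plate cutoff, the mean inhibition of test wells on that plate plus 3 SD, cut at about 28% in these data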;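 further: cells challenged with S1P at its EC80 of 0.8 µM; blue over green emission ratio from cleaved BLA substrate after 4 h stimulation; 0% = S1P-stimulated wells and 100% = unstimulated DMSO-only wells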
Target sequence (Q99500 whole entry, looked up): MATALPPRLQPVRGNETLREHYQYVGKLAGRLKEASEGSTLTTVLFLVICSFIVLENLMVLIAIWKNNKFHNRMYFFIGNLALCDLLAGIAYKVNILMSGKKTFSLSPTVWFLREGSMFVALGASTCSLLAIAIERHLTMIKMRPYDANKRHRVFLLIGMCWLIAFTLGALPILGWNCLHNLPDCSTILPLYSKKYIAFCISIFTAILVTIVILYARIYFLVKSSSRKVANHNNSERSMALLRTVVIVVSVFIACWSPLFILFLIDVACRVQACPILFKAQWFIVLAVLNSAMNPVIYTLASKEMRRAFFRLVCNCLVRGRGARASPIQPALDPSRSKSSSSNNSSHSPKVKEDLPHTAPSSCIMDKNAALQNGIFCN
S1P4 ag: S1P4 receptor agonists, primary screen, cell-based; S1P4-expressing cell line, agonist reporter assay; activation, % at 4.98 µM; 0.35% of 220,000 active; in the data active means activation above about 11%;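 further: 0% = DMSO vehicle and 100% = reference agonist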
HSF1 inh: HSF1 inhibitors in luciferase reporter cells, primary screen, cell-based, NIH3T3, luminescence; NIH3T3-HGL HSE-luciferase, MG132-induced, luminescence 8 h; stronger effect = lower value; activity change, negative = inhibition, % at 7.5 µM (by protocol); 0.77% of 300,000 active; AID 2098, 2009;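 active means more than half of replicate wells show activity change below -50%, luminescence cut by over half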;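 further: luciferase reports HSF-1 transcriptional activity via heat shock element; 0% = median of DMSO wells and -100% = zero luminescence signal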
Hsp70 act: Hsp70 transcriptional activators, primary screen, cell-based, HeLa, Hsp70 promoter luciferase, luminescence, 10 µM | HeLa Hsp70 promoter luciferase reporter; scaled: vehicle 0, proteasome-inhibitor control 100% | activation, % at 10 µM | 0.04% of 200,000 active | AID 1203, 2008;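 active means activation above the mean across all tested compounds plus 3 SD, cutoff set per campaign, cut at about 5.5% in these data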;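 further: 100% = MG132 at 30 µM as the positive control and 0% = DMSO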
* hit, by the source's call. Compounds with a hit are over-represented: about 2.9% of the library has one in this group of screens.

`CC1(C)CC(=O)C(N=Nc2ccc(OC(F)F)cc2)=C(O)C1` gave HSF1 activator -64, S1P4 antag -6, S1P3 antagonist -17, S1P4 ag -1, HSF1 inh -56* and Hsp70 act 0.
For CCc1cc2c(SCC#N)ncnc2s1 the results were HSF1 activator 80*, S1P4 antag -16, S1P3 antagonist -8, S1P4 ag 0, HSF1 inh 19 and Hsp70 act 1.
Screening COc1ccc(NC(=O)CN2C(=O)CSC(C)C2=O)cc1 (stereo unspecified) returned HSF1 activator -7, S1P4 antag -12, S1P3 antagonist -5, S1P4 ag 2, HSF1 inh -7 and Hsp70 act 0.
`Cc1ccc(O)c(NC(=O)c2cc(C)no2)c1` gave HSF1 activator 100* and HSF1 inh 60.
For O=C(CN1C(=O)c2ccccc2S1(=O)=O)N1CCCCC1 the results were HSF1 activator 54* and HSF1 inh 11.
`CCOC(=O)c1c(S(=O)(=O)NC2CCN(C(=O)OCC)CC2)c(C)n(C)c1C` gave HSF1 activator 7 and HSF1 inh 0.
For Cc1nn(CCCC(=O)Nc2cc(Oc3ccccc3)cc([N+](=O)[O-])c2)c(C)c1[N+](=O)[O-] the results were HSF1 activator 14, S1P4 antag 5, S1P3 antagonist 17, S1P4 ag 0, HSF1 inh 2 and Hsp70 act 0.
For O=C(O)C1C2C=CC(C2)C1C(=O)NCc1ccc(Cl)c(Cl)c1 (stereo unspecified) the results were HSF1 activator 7, S1P4 antag -19, S1P3 antagonist -15, S1P4 ag 1, HSF1 inh 14 and Hsp70 act 0.
Screening O=C(Nc1nnc(S(=O)(=O)N2CCCCC2)s1)c1ccccc1Br returned HSF1 activator -9 and HSF1 inh 2.
Cn1c(C(=O)Nc2ccc3c(c2)OCCO3)cc2sccc21 was read as HSF1 activator 1, S1P4 antag 5, S1P3 antagonist 24, S1P4 ag 0, HSF1 inh 0 and Hsp70 act 0.
`CCOC(=O)CSc1nc(-c2ccncc2)ccc1C#N` gave HSF1 activator 64*, S1P4 antag -5, S1P4 ag 1, HSF1 inh 30 and Hsp70 act 0.
For COc1ccc(-c2csc(-n3cccn3)n2)cc1 the results were HSF1 activator 61* and HSF1 inh 29.
`COC(=O)C1C(=O)C2=C(CC1C)NC(C)=C(C(=O)OCCOc1ccccc1)C2c1ccc(C)o1` (stereo unspecified) gave HSF1 activator 4, S1P4 antag 13, S1P4 ag 1, HSF1 inh 3 and Hsp70 act 0.
`O=C(O)CCCC(=O)NS(=O)(=O)c1ccc(Cl)cc1` gave HSF1 activator -1, S1P4 antag 9, S1P4 ag -1, HSF1 inh -2 and Hsp70 act 0.
COc1ccc(/C=C/C(=O)c2cc(Cl)ccc2O)c(OC)c1 was read as HSF1 activator 64*, S1P4 antag 11, S1P3 antagonist 4, S1P4 ag 1 and HSF1 inh 47.
COCC(=O)Nc1ccc(N2CCN(c3ccccc3)CC2)c(F)c1 was read as HSF1 activator 0 and HSF1 inh -1.
Screening CCS(=O)(=O)N1CCN(C(=O)c2ccccc2)CC1 returned HSF1 activator -88, S1P4 antag 4, S1P4 ag 0, HSF1 inh -86* and Hsp70 act 0.
Screening N#Cc1c(C(F)(F)F)cc(C2CC2)[nH]c1=O returned HSF1 activator 2, S1P4 antag 7, S1P3 antagonist 62*, S1P4 ag -1, HSF1 inh -4 and Hsp70 act 0.

Assay outcomes as filed in PubChem.
